Measurements taken from the supplement of paper PMC13380429.

These molecules were tested on Vero E6 infected with SARS-CoV-2 (assay: inhibition of SARS-CoV-2 cytopathic effect; higher = more antiviral protection, active = above 15). Conditions: 8.33 nM; 48 h.

| SMILES | inhibition of SARS-CoV-2 cytopathic effect |
| --- | --- |
| Nc1ccncc1 [dalfampridine] | 0.41% (inactive) |
| Cc1ccc(-c2cn3c4c(sc3n2)CCCC4)cc1 [pifithrin-cyclic] | -2.91% (inactive) |
| NS(=O)(=O)c1ccc2c(c1)C1C=CCC1C(c1ccc(Br)cc1)N2 (centres undefined) | 1.37% (inactive) |
| CC[N+](CC)(CC(=O)Nc1c(C)cccc1C)Cc1ccccc1 [denatonium-benzoate] | -3.36% (inactive) |
| CC(C)(C)Nc1nc(Nc2ccc(C(N)=O)cc2)cc(N)c1C#N | -2.29% (inactive) |
| CCCNC(C)C(=O)Nc1ccccc1C (centres undefined) [prilocaine] | -1.58% (inactive) |
| CCOC(=O)C1=C[C@]2(CC)CCCN3CCc4c(n1c1ccccc41)[C@@H]32 [vinpocetine] | 0.85% (inactive) |
| CC(C)[C@](O)(c1ccc2cc(OC(F)F)c(OC(F)F)cc2c1)c1c[nH]nn1 | 2.28% (inactive) |
| C[C@H](N/C(=N/C#N)Nc1cccc2ncccc12)c1ccccc1 | -2.48% (inactive) |
| O=c1[nH]c(=O)n([C@H]2CCCO2)cc1F (racemic) [ftorafur] | -1.89% (inactive) |
| O=C(NCCN1CCCCC1)c1ccc(I)cc1 [N-[2-(piperidinylamino)ethyl]-4-iodobenzamide] | 2% (inactive) |
| Cc1cccc(C)c1NC(=O)[C@@H](C)N [tocainide] | 0.17% (inactive) |
| Nc1ncnc(Nc2ccc(Cl)cc2)n1 [chlorazanil] | -0.51% (inactive) |
| CS(=O)(=O)c1ccc(C2=C(c3ccccc3)C(=O)OC2)cc1 [rofecoxib] | -0.86% (inactive) |
